# Screen size: about 420,000 compounds; about 50,000 (12%) were called active. About 26% were inconclusive and are not listed. This is one part of a sample in which actives are shown more often than they occur. Unmarked numbers belong to inactive results. Calls come from the whole dose curve; as a rule, active = well fitted inhibition curve with a large enough effect; inconclusive = small, poorly fitted or top-dose-only effect; inactive = flat fitted curve, though single readings scatter.
# Experiment: qHTS for Inhibitors of human tyrosyl-DNA phosphodiesterase 1 (TDP1): qHTS in cells in presence of CPT; note: nearly all actives have a fitted effect of over 55% in size
# Settings: chicken DT40 Tdp1-/-;hTDP1 cells + 20 nM CPT, ATP luminescence, 48 h; series mostly up to 46.2 µM; activity change, negative = growth inhibition: at the top concentration
# Summary of the method: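 Chicken DT40 Tdp1-/- cells complemented with human TDP1, 400 cells/well, exposed to compounds plus 20 nM camptothecin for at least 48 h at 37 C; viability read as ATP content by CellTiter-Glo luminescence.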
# % is set by controls: 0 for no effect and ±100 for the full control effect; potency is the fitted concentration of half-maximal effect.
Structure (SMILES),"activity change, negative = growth inhibition",Potency
Brc1cc(/C=N/n2cnnc2)oc1Br,-27.2%,–
CCOC(=O)N1CCN(S(=O)(=O)c2ccc(C(=O)Nc3ccc(F)cc3F)cc2)CC1,–,2.59 µM (active)
Cc1ccc(S(=O)(=O)N2CCN(C(=O)COC(=O)c3c(C)noc3C)CC2)c(C)c1,-14.3%,–
COc1cc(C(=O)NCc2nnc(SCC(=O)Nc3nc4ccc(C)cc4s3)o2)cc(OC)c1OC,–,4.11 µM (active)
Cc1cccc(C)c1N1CCN(S(=O)(=O)N2CCCCC2)CC1,-11.1%,–
COc1ccccc1OCC(=O)OCc1cc(-c2ccco2)on1,-10.3%,–
CCCCOC(=O)CNc1nnc(SCC(=O)OCC)[nH]c1=O,–,10.3 µM (active)
COc1ccc(NC(=O)c2ccccc2[N+](=O)[O-])cc1OC,7.09%,–
CCOC(=O)c1cc2cc3ccccc3cc2oc1=O,1.87%,–
CCCc1cc(=O)[nH]c(SCC(=O)N2CCN(S(=O)(=O)c3ccc(C)cc3C)CC2)n1,-5.18%,–
O=C(N[C@H]1CC[C@H](CC(=O)N2CCCCC2)O[C@@H]1CO)c1cccc(F)c1,-29.4%,–
NC(=O)NCCCC(=O)O,0.521%,–
CCOc1cc(CNCc2ccccn2)ccc1OCC(=O)NC(C)(C)C,-87.9%,–
Cc1cc(C)c2cc(CN(Cc3cccs3)Cc3nnnn3CC3CCCO3)c(=O)[nH]c2c1 (configuration not stated),–,23.1 µM (active)
CCCCCCC(=O)Nc1nc(C)c(-c2csc(Nc3cccc(OC)c3)n2)s1,–,20.6 µM (active)
COc1cccc(NC(=O)c2cc(S(=O)(=O)N3CCc4ccccc43)cn2C)c1,1.38%,–
Cc1cccc(C)c1-n1nnnc1C1(C)CCC(=O)N1CCOc1ccccc1 (configuration not stated),-22.9%,–
Cc1cccc(N2CCN(c3ccc(C(=O)O)cc3NC(=O)c3ccccc3F)CC2C)c1 (configuration not stated),–,23.1 µM (active)
CCOc1ccc(CNC(=O)CCc2c(C)nn(-c3ccc(N4CCCCC4)nn3)c2C)cc1,–,25.9 µM (active)
Cc1ccc2c(c1)nnc1nnc(SCC(=O)O)n12,-2.45%,–
COc1ccc(OCCCn2c(C)nc3cc(C)c(C)cc32)cc1,–,11.6 µM (active)
Cc1ccc(NS(=O)(=O)c2ccc(C(C)(C)C)cc2)cn1,-4.37%,–
CC(C)C1C(=O)N(Cc2cn(CCC3OCCO3)nn2)CCS(=O)(=O)N1Cc1ccc(-c2ccccc2C(F)(F)F)cc1 (configuration not stated),–,13 µM (active)
O=C(Cn1ncn2nc(-c3cccs3)cc2c1=O)NCc1cccc(Br)c1,-20.4%,–
CC(NC(=O)CCCC1CCCCC1)c1ccc(S(N)(=O)=O)cc1 (configuration not stated),9.33%,–
O=C(CNC(=O)c1ccccc1F)OCC(=O)c1c[nH]c2ccccc12,-1.48%,–

Structure (SMILES),"activity change, negative = growth inhibition",Potency
COc1ccc(NC(=O)Cn2c(=O)n(Cc3ccc(C(=O)NCc4ccccc4Cl)cc3)c(=O)c3ccccc32)cc1,-11.4%,–
CC(NCCc1ccc(S(N)(=O)=O)cc1)C(=O)NCc1ccccc1 (configuration not stated),-21.1%,–
CCOc1ccccc1C(=O)Nc1ccc(S(=O)(=O)N2CCCCC2c2cccnc2)cc1 (configuration not stated),–,18.4 µM (active)
CNS(=O)(=O)c1cccc(C(=O)OCC(=O)N2c3ccccc3NC(=O)C2(C)C)c1,-1.39%,–
CSCCC(NC(=O)COc1ccccc1)C(=O)OCCOc1ccc(Br)cc1 (configuration not stated),-7.17%,–
COc1ccccc1-c1noc(CSc2nc(C)cc(=O)[nH]2)n1,8.99%,–
COc1ccc(C2C(C(C)=O)=C(O)C(=O)N2CCc2c[nH]c3ccccc23)cc1 (configuration not stated),-10.4%,–
CCSc1nnc(SCC(=O)NNC(=O)c2ccccc2F)s1,-10.2%,–
Cc1cc(C)cc(OCC(=O)OCC(=O)NC2CCCC2)c1,7.16%,–
CCOc1ccc(CN2CCN(Cc3c[nH]c4ccccc34)CC2)cc1,–,3.66 µM (active)
Cc1cc(NC(=O)CSc2nc(=O)cc(N)n2-c2ccc(F)cc2)no1,12.2%,–
CC(=O)c1cc(C#N)c(N2CC(C)OC(C)C2)nc1C (configuration not stated),10.4%,–
CC(C)N1C[C@@H](NCc2ccccc2O)C[C@H]1C(=O)N1CCN(c2cccc(C(F)(F)F)c2)CC1,-8.03% [at 9.04 µM],–
CCOC(=O)C1CCN(C(=O)CC2C(=O)N(Cc3ccccc3)C(C)c3nc4ccccc4n32)CC1 (configuration not stated),-26.1%,–
O=C(NC(=S)N1CCc2ccccc21)c1ccco1,20.5%,–
CCCCNC(=O)CSc1nnc(-c2ccco2)n1C,-3.19%,–
S=C(NCCc1ccccc1)N1CCn2cccc2C1c1ccncc1 (configuration not stated),–,18.4 µM (active)
CC(C)Oc1cc(F)ccc1-c1cc(C(=O)Nc2cccc(Cl)c2)[nH]n1,–,18.4 µM (active)
CCCCCN(C(=O)CCC(=O)OCCOc1ccc(OC)cc1)c1c(N)n(CCCC)c(=O)[nH]c1=O,-25.6%,–
COc1ccc(NC(C)=O)cc1NC(=O)CN1CCN(C2c3ccccc3-c3ccccc32)CC1,-11.4%,–
CCOC(=O)N1CCN(C(=O)C(=O)Nc2sc3c(c2C#N)CC(C)(C)OC3)CC1,-9.35%,–
CN1CCN(C(=O)c2ccccc2NC(=O)COc2ccccc2Cl)CC1,-15.8%,–
CCOc1cc(/C=C2/C(=N)N3OC(C)=CC3=NC2=O)ccc1OC,0.826%,–
COc1ccc2[nH]c(C(=O)N/N=C/c3cc(OC)c(OC)c(OC)c3)cc2c1,-44.3%,–
CCc1ccc(NC(=O)COC(=O)c2cccs2)cc1,1.08%,–
Cc1nc2sccn2c(=O)c1S(=O)(=O)NCCc1ccccc1,0.103%,–

# — PubChem BioAssay AID686979 (National Center for Advancing Translational Sciences (NCATS), 2013)
